# From PubChem BioAssay (EPA / NIEHS)
# Results filed as inconclusive are left out. Some structures have more than one record in an assay (separate samples or runs), and their calls can disagree. Active and inactive are the calls of the source. The calls were made as follows, unless noted: active = hit-call score of the fitted dose curve at least 0.9, where 1 is the maximum; inactive = score below 0.9.
# Assays:
# [1] = target: human Vitamin D Receptor (VDR), VDR (gene 7421) (UniProt P11473); assay: ATG_VDR_TRANS: Attagene TRANS-FACTORIAL HepG2 Assay for human Vitamin D Receptor (VDR) (AID 2283022; active = hit-call score of the fitted dose curve at least 0.9, where 1 is the maximum)
# Chain of human Vitamin D Receptor (VDR), VDR (gene 7421) (P11473 whole entry, looked up, the tested form may be a part): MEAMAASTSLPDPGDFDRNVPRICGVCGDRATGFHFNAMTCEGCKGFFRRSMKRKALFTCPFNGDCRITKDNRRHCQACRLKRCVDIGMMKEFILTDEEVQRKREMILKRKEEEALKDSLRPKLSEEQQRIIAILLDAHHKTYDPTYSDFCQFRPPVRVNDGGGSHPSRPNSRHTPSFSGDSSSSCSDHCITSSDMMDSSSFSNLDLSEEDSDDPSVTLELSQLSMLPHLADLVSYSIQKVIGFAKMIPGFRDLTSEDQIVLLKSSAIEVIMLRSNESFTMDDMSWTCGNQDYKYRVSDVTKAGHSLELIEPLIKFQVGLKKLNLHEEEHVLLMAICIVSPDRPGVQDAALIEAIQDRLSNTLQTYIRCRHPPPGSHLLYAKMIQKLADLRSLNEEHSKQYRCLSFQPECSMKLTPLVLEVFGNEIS
# Method in brief: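 Steps: transfect HepG2 with GAL4-UAS-driven reporter constructs; dose compounds 24 h; isolate RNA, reverse-transcribe, PCR-amplify with 6-FAM-labelled primer extension and HpaI digestion; quantify fragments by capillary electrophoresis relative to DMSO.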
# [2] = BSK_3C_SRB: Viability Assessment in the BioMAP Diversity Plus: 3C Assay (AID 2283023); settings: primary human endothelial cells (HUVEC);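 also: cells read 24 h after compound dosing; fitted both ways against DMSO so a hit may be signal rise or drop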
# Method in brief: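 Absorbance at 560 nm of sulforhodamine B-stained (0.1%) total protein served as a cytotoxicity readout in human umbilical vein endothelial cells, 24 h after chemical treatment. Signal was fitted bidirectionally relative to DMSO.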
# [3] = read-out: Matrix Metallopeptidase 1 (MMP1), MMP1 (gene 4312); assay: BSK_BE3C_MMP1: BioMAP Diversity Plus: BE3C Assay for Matrix Metallopeptidase 1 (MMP1) Biomarker Activity (AID 2283024); settings: primary human bronchial epithelial cells; actives raise or lower the signal
# Method in brief: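 In this multiplexed primary-cell system, human bronchial epithelium received chemicals for 24 h before an ELISA for MMP1. Values reflect bidirectional fits normalised to the DMSO baseline.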
# [4] = BSK_3C_Vis: BioMAP Diversity Plus: 3C Assay for Morphology Visualization (AID 2283025); settings: primary human endothelial cells (HUVEC);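 also: fitted both ways so gain or loss versus DMSO counts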;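 as to AC50: light microscopy image of cell morphology used as background control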
# Method in brief: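 Light-microscopy morphology readout, 24 h exposure, human primary umbilical vein endothelium; analysed relative to DMSO with bidirectional fitting.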
# [5] = read-out: Pselectin, SELP (gene 6403); assay: BSK_4H_Pselectin: BioMAP Diversity Plus: 4H Assay for Pselectin Biomarker Activity (AID 2283026); settings: primary human endothelial cells (HUVEC); actives raise or lower the signal
# Method in brief: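 Bidirectional fits against DMSO gave the endpoint. Cells: primary human umbilical vein endothelium, chemical-treated for 24 h before ELISA detection of P-selectin.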
# [6] = BSK_BE3C_SRB: Viability Assessment in the BioMAP Diversity Plus: BE3C Assay (AID 2283028); settings: primary human bronchial epithelial cells;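 as to AC50: fitted both ways so AC50 may mark signal gain or loss versus DMSO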
# Method in brief: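 Cells (human bronchial epithelial, primary) are treated with chemicals, and after 24 h the parallel cultures are fixed in 10% TCA. These are then stained with 0.1% SRB and read at 560 nm. Gain or loss of signal is fitted relative to DMSO.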
# [7] = read-out: Thrombomodulin, THBD (gene 7056); assay: BSK_3C_Thrombomodulin: BioMAP Diversity Plus: 3C Assay for Thrombomodulin Biomarker Activity (AID 2283029); settings: primary human endothelial cells (HUVEC); actives raise or lower the signal
# Method in brief: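 In a multiplexed primary-cell system, human umbilical vein endothelium received chemical and was assayed 24 h later for thrombomodulin by ELISA. Parallel cultures were SRB-stained (0.1% SRB after 10% TCA fixation, read at 560 nm) to flag cytotoxicity.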
# [8] = read-out: Vascular endothelial growth factor receptor 2 (Homo sapiens) (UniProt P35968); assay: BSK_4H_VEGFRII: BioMAP Diversity Plus: 4H Assay for Vascular endothelial growth factor receptor 2 (VEGFR2) Biomarker Activity (AID 2283031); settings: primary human endothelial cells (HUVEC); actives raise or lower the signal;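 as to AC50: cell-surface VEGFR2 protein level quantified by ELISA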
# Method in brief: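 ELISA read-out of VEGFRII in primary human umbilical vein endothelium, taken 24 h after chemical treatment. Responses are expressed relative to DMSO, with bidirectional fitting.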
# [9] = BSK_4H_SRB: Viability Assessment in the BioMAP Diversity Plus: 4H Assay (AID 2283027); settings: primary human endothelial cells (HUVEC);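 also: cells exposed to compound for 24 h before staining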;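 as to AC50: curves fitted both ways versus DMSO so AC50 may be loss or gain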
# Method in brief: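 HUVEC, 24 h post-dose; 10% TCA fix, 0.1% SRB stain, A560 nm. Total protein = overt cytotoxicity, parallel to biomarker read. Bidirectional fit vs DMSO baseline.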
# [10] = read-out: Urokinase-type plasminogen activator receptor (uPAR), PLAUR (gene 5329); assay: BSK_4H_uPAR: BioMAP Diversity Plus: 4H Assay for Urokinase-type plasminogen activator receptor (uPAR) Biomarker Activity (AID 2283030); settings: primary human endothelial cells (HUVEC); actives raise or lower the signal
# Method in brief: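 Cell-surface uPAR ELISA signal, measured 24 h after dosing human umbilical vein endothelial cells, was analyzed with bidirectional fitting relative to DMSO. Parallel SRB staining of total protein tracked overt cytotoxicity.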
smiles,measurement,setting,value
CCCCOC(=O)c1ccccc1C(=O)OCCCC,outcome,[1],inactive
same,AC50,[2],15.2 µM (active)
same,outcome,[2],inactive
same,outcome,[3],inactive
same,outcome,[4],inactive
same,outcome,[5],inactive
same,outcome,[6],inactive
same,outcome,[7],inactive
same,outcome,[8],inactive
Oc1ccccc1-c1ccccc1,outcome,[1],inactive
same,outcome,[2],inactive
same,outcome,[3],inactive
same,outcome,[4],inactive
same,outcome,[5],inactive
same,outcome,[9],inactive
same,outcome,[6],inactive
same,outcome,[7],inactive
same,outcome,[10],inactive
same,outcome,[8],inactive
COC(=O)c1ccccc1C(=O)OC,outcome,[1],inactive
same,outcome,[2],inactive
same,outcome,[3],inactive
same,outcome,[4],inactive
same,outcome,[5],inactive
same,outcome,[6],inactive
same,outcome,[7],inactive
same,outcome,[8],inactive
COP(N)(=O)SC (configuration not stated),outcome,[2],inactive
same,outcome,[3],inactive
same,outcome,[4],inactive
same,outcome,[5],inactive
same,outcome,[6],inactive
same,outcome,[7],inactive
same,outcome,[10],inactive
same,outcome,[8],inactive
CCCCC(CC)COC(=O)c1ccccc1C(=O)OCC(CC)CCCC (configuration not stated),AC50,[2],10.5 µM (active)
same,outcome,[3],inactive
same,AC50,[4],39 µM (active)
same,AC50,[5],15.6 µM (active)
same,AC50,[6],11 µM (active)
same,outcome,[7],inactive
same,outcome,[8],inactive
CC(C)Oc1cc(-n2nc(C(C)(C)C)oc2=O)c(Cl)cc1Cl,outcome,[1],inactive
same,AC50,[2],28.8 µM (active)
same,AC50,[3],7.66 µM (active)
same,AC50,[4],13.2 µM (active)
same,AC50,[5],29.3 µM (active)
same,AC50,[6],20 µM (active)
same,AC50,[7],20 µM (active)
same,AC50,[8],32.9 µM (active)
CON(C)C(=O)Nc1ccc(Cl)c(Cl)c1,outcome,[1],inactive
same,outcome,[2],inactive
same,outcome,[3],inactive
same,outcome,[4],inactive
same,outcome,[5],inactive
same,outcome,[6],inactive
same,outcome,[7],inactive
same,outcome,[8],inactive
CCOC(=O)C(Cl)Cc1cc(-n2nc(C)n(C(F)F)c2=O)c(F)cc1Cl (configuration not stated),outcome,[1],inactive
same,outcome,[2],inactive
same,outcome,[3],inactive
same,outcome,[4],inactive
same,outcome,[5],inactive
same,outcome,[6],inactive
same,outcome,[7],inactive
same,outcome,[8],inactive
Fc1ccc(Oc2ccnc3cc(Cl)cc(Cl)c23)cc1,AC50,[2],22.9 µM (active)
same,AC50,[3],35.9 µM (active)
same,AC50,[4],29.4 µM (active)
same,AC50,[5],23 µM (active)
same,AC50,[6],32.8 µM (active)
same,outcome,[7],inactive
same,AC50,[10],32.1 µM (active)
same,AC50,[8],27.2 µM (active)
CS/C(C)=N/OC(=O)N(C)SN(C)C(=O)O/N=C(\C)SC,AC50,[2],26.5 µM (active)
same,outcome,[3],inactive
same,AC50,[4],11.9 µM (active)
same,AC50,[5],19.9 µM (active)
same,AC50,[9],29.6 µM (active)
same,AC50,[6],28.6 µM (active)
same,outcome,[7],inactive
same,AC50,[10],26.8 µM (active)
same,AC50,[8],28.7 µM (active)
CCc1nn(C)c(C(=O)NCc2ccc(C(C)(C)C)cc2)c1Cl,AC50,[2],25.3 µM (active)
same,outcome,[3],inactive
same,AC50,[4],37.2 µM (active)
same,AC50,[5],26.9 µM (active)
same,AC50,[9],33.7 µM (active)
same,AC50,[6],30.2 µM (active)
same,outcome,[7],inactive
same,outcome,[8],inactive
CCON=C(CC)C1=C(O)CC(c2c(C)cc(C)cc2C)CC1=O (configuration not stated),outcome,[2],inactive
same,outcome,[3],inactive
same,outcome,[4],inactive
same,outcome,[5],inactive
same,outcome,[6],inactive
same,outcome,[7],inactive
same,outcome,[10],inactive
same,outcome,[8],inactive
COC(=O)N(OC)c1ccccc1COc1ccn(-c2ccc(Cl)cc2)n1,AC50,[2],20 µM (active)
same,outcome,[3],inactive
same,AC50,[4],13.7 µM (active)
same,AC50,[5],20 µM (active)
same,AC50,[9],10.5 µM (active)
same,AC50,[6],28.1 µM (active)
same,AC50,[7],3.97 µM (active)
same,outcome,[8],inactive
COP(=S)(OC)Oc1nc(Cl)c(Cl)cc1Cl,AC50,[2],20 µM (active)
same,outcome,[3],inactive
same,AC50,[4],39 µM (active)
same,AC50,[5],20 µM (active)
same,outcome,[6],inactive
same,outcome,[7],inactive
same,outcome,[8],inactive
CCOP(=S)(OCC)SCn1c(=O)oc2cc(Cl)ccc21,AC50,[2],30.2 µM (active)
same,outcome,[3],inactive
same,AC50,[4],39 µM (active)
same,AC50,[5],29.6 µM (active)
same,outcome,[6],inactive
same,outcome,[7],inactive
same,outcome,[8],inactive
N#Cc1cc(Br)c(O)c(Br)c1,AC50,[2],20 µM (active)
same,outcome,[3],inactive
same,outcome,[4],inactive
same,AC50,[5],16.5 µM (active)
same,outcome,[6],inactive
same,outcome,[7],inactive
same,outcome,[8],inactive
COc1nc(NC(C)C)nc(NC(C)C)n1,outcome,[1],inactive
same,outcome,[2],inactive
same,outcome,[3],inactive
same,outcome,[4],inactive
same,outcome,[5],inactive
same,outcome,[6],inactive
same,AC50,[7],0.148 µM (active)
same,outcome,[8],inactive
Cc1cc(Cl)ccc1OCC(=O)O,outcome,[2],inactive
same,outcome,[3],inactive
same,outcome,[4],inactive
same,outcome,[5],inactive
same,outcome,[6],inactive
same,outcome,[7],inactive
same,outcome,[8],inactive
COC(=O)C=C(C)OP(=O)(OC)OC,outcome,[2],inactive
same,outcome,[3],inactive
same,outcome,[4],inactive
same,outcome,[5],inactive
same,outcome,[6],inactive
same,outcome,[7],inactive
same,outcome,[8],inactive
CNC(=O)ON=CC(C)(C)SC,outcome,[2],inactive
same,outcome,[3],inactive
same,outcome,[4],inactive
same,outcome,[5],inactive
same,outcome,[6],inactive
same,outcome,[7],inactive
same,outcome,[8],inactive
C#CCOS(=O)OC1CCCCC1Oc1ccc(C(C)(C)C)cc1 (configuration not stated),AC50,[2],12.3 µM (active)
same,outcome,[3],inactive
same,AC50,[4],5.07 µM (active)
same,AC50,[5],3.97 µM (active)
same,AC50,[9],11.3 µM (active)
same,AC50,[6],22.7 µM (active)
same,outcome,[7],inactive
same,AC50,[8],20 µM (active)
Cc1c(F)c(F)c(COC(=O)C2C(/C=C(\Cl)C(F)(F)F)C2(C)C)c(F)c1F (configuration not stated),outcome,[1],inactive
same,AC50,[2],13.7 µM (active)
same,outcome,[3],inactive
same,AC50,[4],9.8 µM (active)
same,outcome,[5],inactive
same,outcome,[7],inactive
same,outcome,[10],inactive
same,outcome,[8],inactive
O=C(Nc1ccccc1)Nc1ccnc(Cl)c1,outcome,[1],inactive
same,outcome,[2],inactive
same,outcome,[3],inactive
same,outcome,[4],inactive
same,outcome,[5],inactive
same,outcome,[6],inactive
same,AC50,[7],1.43 µM (active)
same,outcome,[8],inactive
N#CC(CCc1ccc(Cl)cc1)(Cn1cncn1)c1ccccc1 (configuration not stated),AC50,[2],20 µM (active)
same,outcome,[3],inactive
same,AC50,[4],39 µM (active)
same,outcome,[5],inactive
same,outcome,[9],inactive
same,AC50,[6],13.5 µM (active)
same,outcome,[7],inactive
same,outcome,[8],inactive
CC(Oc1ccc(Cl)cc1Cl)C(=O)O (configuration not stated),outcome,[2],inactive
same,outcome,[3],inactive
same,outcome,[4],inactive
same,outcome,[5],inactive
same,outcome,[6],inactive
same,outcome,[7],inactive
same,outcome,[8],inactive
CCOc1cc(Oc2ccc(C(F)(F)F)cc2Cl)ccc1[N+](=O)[O-],AC50,[2],14.1 µM (active)
same,AC50,[3],7.63 µM (active)
same,outcome,[4],inactive
same,outcome,[5],inactive
same,AC50,[6],6.77 µM (active)
same,AC50,[7],4.94 µM (active)
same,outcome,[8],inactive
CC(C)C1(C)N=C(c2nc3ccccc3cc2C(=O)O)NC1=O (configuration not stated),outcome,[2],inactive
same,outcome,[3],inactive
same,outcome,[4],inactive
same,outcome,[5],inactive
same,outcome,[6],inactive
same,outcome,[7],inactive
same,outcome,[10],inactive
same,outcome,[8],inactive
O=C(O)c1nc(Cl)ccc1Cl,outcome,[2],inactive
same,outcome,[3],inactive
same,AC50,[4],39 µM (active)
same,outcome,[4],inactive
same,outcome,[5],inactive
same,outcome,[6],inactive
same,outcome,[7],inactive
same,outcome,[8],inactive
COc1cnc(OC)n2nc(NS(=O)(=O)c3c(OCC(F)F)cccc3C(F)(F)F)nc12,outcome,[2],inactive
same,outcome,[3],inactive
same,outcome,[4],inactive
same,outcome,[5],inactive
same,outcome,[6],inactive
same,outcome,[7],inactive
same,outcome,[10],inactive
same,outcome,[8],inactive
